# From PubChem BioAssay (NCI)
# Compounds without any hit were thinned out: in the full panel of roughly 83,000, 20% have a hit.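 Growth was measured after 48 h exposure to one concentration of compound in 96-well plates. Values under 10 count as active.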 A number with no mark means an inactive call. Active and inactive are the calls of the source.
# Key:
# Test in all cases: NCI-60 one-dose screen, 48 h (100 = growth as untreated, 0 = no growth, -100 = all killed)
# Conditions in all cases: 10 µM unless noted
# SR leukemia = tested on: SR leukemia
# RPMI-8226 leukemia = tested on: RPMI-8226 leukemia
# OVCAR-8 ovarian = tested on: OVCAR-8 ovarian
# OVCAR-5 ovarian = tested on: OVCAR-5 ovarian
# OVCAR-4 ovarian = tested on: OVCAR-4 ovarian
# SK-OV-3 ovarian = tested on: SK-OV-3 ovarian
# IGROV1 ovarian = tested on: IGROV1 ovarian
# OVCAR-3 ovarian = tested on: OVCAR-3 ovarian
# HS 578T breast = tested on: HS 578T breast
# NCI/ADR-RES ovarian = tested on: NCI/ADR-RES ovarian
# T-47D breast = tested on: T-47D breast
# BT-549 breast = tested on: BT-549 breast
# MDA-MB-435 melanoma = tested on: MDA-MB-435 melanoma
# SW-620 colon = tested on: SW-620 colon
# MCF7 breast = tested on: MCF7 breast
# HCT-116 colon = tested on: HCT-116 colon
# HCC-2998 colon = tested on: HCC-2998 colon
# KM12 colon = tested on: KM12 colon
SMILES,growth (SR leukemia),growth (RPMI-8226 leukemia),growth (OVCAR-8 ovarian),growth (OVCAR-5 ovarian) [%],growth (OVCAR-4 ovarian) [%],growth (SK-OV-3 ovarian),growth (IGROV1 ovarian),growth (OVCAR-3 ovarian),growth (HS 578T breast),growth (NCI/ADR-RES ovarian),growth (T-47D breast),growth (BT-549 breast),growth (MDA-MB-435 melanoma),growth (SW-620 colon),growth (MCF7 breast),growth (HCT-116 colon),growth (HCC-2998 colon),growth (KM12 colon)
O=S(=O)(NCCCNc1nccc(-c2c(-c3ccccc3)nc3sccn23)n1)c1ccc(F)cc1,34.6%,38.8%,26.2%,111,36.2,59.1%,32.9%,49.6%,72%,22.4%,7.39% (active),54.3%,16.5%,53.8%,31.6%,25.9%,86.4%,39.4%
O=C(Nc1ccc(Br)c(Cl)c1)c1cc(F)ccc1O,0.366% (active),-16.1% (active),6.78% (active),24.4,12.4,3.58% (active),16.2%,12.1%,17.4%,6.11% (active),3.88% (active),-39% (active),-11.3% (active),7.76% (active),2.5% (active),-21.8% (active),14.7%,2.98% (active)
COc1ccc(NC(=O)c2cc3ccccc3nc2Nc2cc(OC)c(OC)c(OC)c2)cc1,56.6%,35.5%,41.9%,92.4,58.1,91.7%,87%,48%,79%,43.2%,27.1%,52.8%,63.9%,75.1%,39.4%,48.2%,89%,37.9%
COc1c(NC[C@H]2OC(O)[C@H](O)[C@@H](O)[C@@H]2O)c(=O)c1=O (stereo partly specified),119%,101%,101%,103,84.4,106%,120%,113%,101%,101%,95.3%,112%,98%,101%,103%,100%,97.9%,111%
O=S(=O)(NCCCNc1cc(-c2cn(-c3ccccc3)nc2-c2cccc(O)c2)ccn1)c1cccc(F)c1,35%,32%,39.8%,68.3,50.2,72%,53.8%,65.6%,41.7%,49.3%,15.6%,44.7%,49.3%,29.5%,31.2%,32.1%,10.3%,28.2%
O=S(=O)(NCCNc1cc(-c2cn(-c3ccccc3)nc2-c2ccccc2)ccn1)c1cccc2ccccc12,56%,38.7%,56%,74.4,49.1,66.3%,63.1%,59.5%,56.3%,43.8%,24.3%,49.3%,46.3%,62.5%,28.2%,34.8%,56.4%,41.6%
COc1cc(OC)c(C(=O)/C=C/c2cccc(C#N)c2)c(OC)c1,3.17% (active),1.52% (active),7.46% (active),40.1,18.1,0.849% (active),9.48% (active),9.13% (active),17.6%,14.8%,4.14% (active),-3.25% (active),7.3% (active),6.58% (active),15%,2.91% (active),14.4%,6.41% (active)
CCOC(=O)C(Cc1ccccc1)n1c(O)c(C=Nc2ccc(C(=O)OCCN(CC)CC)cc2)sc1=O (stereo unspecified),23.7%,68%,92.8%,100,89.4,106%,97.5%,93%,88.1%,107%,81.6%,96.3%,90.1%,97.6%,74.5%,104%,108%,83.5%
O=C(Nc1ccc(I)cc1)c1cc([N+](=O)[O-])ccc1O,36.6%,10.1%,39.9%,54.8,30.3,38.6%,39.6%,18.3%,16.1%,29.1%,29.9%,34.3%,38.5%,35.2%,18.9%,19.3%,16.1%,21%
COc1ccc(Cn2cc(COc3cc(/C=C/C(=O)c4cc(OC)c(OC)c(OC)c4)ccc3OC)nn2)cc1,5.65% (active),-2.32% (active),46.6%,81.3,51,72%,88.8%,54.3%,83.3%,46.2%,65.4%,30.8%,12.5%,19.8%,21.3%,17.9%,110%,15.8%
Nc1ccccc1C#C/C=C\C#Cc1cccc(O)c1,13%,34%,84.9%,62.6,45,74.4%,-19.5% (active),43%,64.3%,31.8%,55.2%,44.8%,6.89% (active),32.4%,35.9%,42.3%,41.3%,27.9%
CC(C)CCC[C@@H](C)[C@H]1CC[C@H]2[C@@H]3CC[C@H]4C/C(=N/O)CC[C@]4(C)[C@H]3CC[C@]12C,99.6%,101%,96.8%,112,119,104%,111%,113%,101%,111%,103%,108%,103%,97.9%,103%,109%,86.3%,108%
COc1ccc(-c2nc(-c3nc4ccc(F)cc4[nH]3)cc3c2[nH]c2ccccc23)cc1,15.5%,-5.03% (active),13.6%,77.8,45.8,87%,27%,42.3%,42.4%,19.7%,40.8%,41.8%,27.5%,48.3%,32.2%,25.3%,30.9%,23.4%
CN(C)C/C=C/C(=O)Nc1cc2c(Nc3ccc(F)c(Cl)c3F)ncnc2cc1OCCOC(F)F,14.8%,11.4%,26.6%,26.6,16,0.142% (active),-15.6% (active),-15.4% (active),-19.2% (active),20.1%,-1.23% (active),5.73% (active),5.61% (active),3.09% (active),20%,2.2% (active),41.1%,44.6%
O=C1CCCCN1CCCCC#Cc1ccccc1C#Cc1ccccn1,98.6%,107%,113%,95.2,95.2,118%,-11.3% (active),104%,118%,92.2%,92.9%,117%,98.1%,103%,109%,106%,88.5%,111%
CC(=O)n1cc([C@H]2CC[C@H](c3cn(C(C)=O)c4ccccc34)c3c2[nH]c2ccccc32)c2ccccc21,93.9%,50.8%,89.5%,102,77.7,80.4%,58.3%,76.3%,106%,80.7%,50.8%,95.2%,93.1%,90.3%,63.7%,63.9%,87.3%,64.4%
CC(C)C[C@H](NC(=O)[C@@H](Cc1ccccc1)n1ccc(Nc2ccccc2)cc1=O)B(O)O,21%,-16% (active),8.16% (active),16,33.9,46.1%,-35.1% (active),-61% (active),22.8%,75%,-15.4% (active),-10.5% (active),-51.3% (active),-10.4% (active),21.1%,-37.9% (active),-83.8% (active),-55.1% (active)
